Active and inactive are the calls of the source.

For test [1], the system named is Plasmodium falciparum Sir2 (PF13_0152, Sir2A). Kind of test: Plasmodium falciparum Sir2A binding compounds – biochemical, small-molecule microarray, 635 nm fluorescence, primary screen (AID 1098).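 Also: score merges spot fluorescence intensity with its signal-to-noise ratio.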 Particulars: fluorescence 635 nm, higher = more signal.
Test [2] can be described thus: probe aDKK1 binding to arrayed compounds – biochemical, biotinylated probe, 635/667 nm fluorescence, primary screen (AID 1099).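 Also: score merges 667nm spot fluorescence with signal to noise across triplicate slides.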 Particulars: small-molecule microarray, higher = more signal.
A short description of test [3]: probe aCHRDL2 binding to arrayed compounds – biochemical, biotinylated probe, 635/667 nm fluorescence, primary screen (AID 1100). Particulars: small-molecule microarray, higher = more signal.
A short description of test [4]: change in splice reporter luminescence, either direction, cell-based, HEK293, spliceosome inhibition project, primary screen (AID 1101).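 Also: HEK293 cells carrying a splicing-competent luciferase reporter gene; test concentration not given here.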 Particulars: HEK293 splicing luciferase reporter, 24 h, higher = more signal, called active from +8 up or from −8 down. In general terms: In a reporter assay the amount or activity of a reporter protein is the signal.
Test [5] addresses Fibroblast growth factor 10 (Homo sapiens) (UniProt O15520). Description: compounds binding fibroblast growth factor 10 – biochemical, small-molecule microarray, 635 nm fluorescence, primary screen (AID 1102). Particulars: FGF10 binding, fluorescence 635 nm, higher = more signal.
For test [6], the system named is glycogen synthase kinase-3 (GSK3A per assay name; protocol says GSK3B). Description: compounds binding glycogen synthase kinase-3 – biochemical, small-molecule microarray, 635 nm fluorescence, GSK3A, primary screen (AID 1103). Also: the record names both GSK3A and GSK3B. Particulars: fluorescence 635 nm, higher = more signal.
Test [7] addresses Epidermal growth factor receptor (Homo sapiens) (UniProt P00533). Description: compounds binding epidermal growth factor receptor – biochemical, small-molecule microarray, 635 nm fluorescence, primary screen (AID 1104).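 Also: score merges 667 nm emission intensity with spot signal to noise over triplicate slides.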 Particulars: EGFR binding, higher = more signal.
Test [8] concerns the target Follistatin-related protein 3 (Homo sapiens) (UniProt O95633). Description: compounds binding follistatin-related protein 3 – biochemical, small-molecule microarray, 635 nm fluorescence, primary screen (AID 1105).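 Also: score merges emission near 667 nm and signal to noise per printed spot across three slides.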 Particulars: FSTL3 binding, higher = more signal.
Test [9] has as its target Dickkopf-related protein 1 (Homo sapiens) (UniProt O94907). Description: small molecules binding DKK1 protein – biochemical, small-molecule microarray, 635 nm fluorescence scan, primary screen (AID 1106).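 Also: score merges emission near 667 nm with signal to noise over three replicate slides.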 Particulars: higher = more signal.
Test [10] has as its system Inhibin beta A chain (activin A). Description: small molecules binding activin A – biochemical, small-molecule microarray, 635 nm fluorescence scan, primary screen (AID 1107).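 Also: mouse activin A protein probed at 4.33 µg/mL on printed slides; score merges bound-protein fluorescence near 667 nm with spot signal-to-noise.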 Particulars: INHBA, higher = more signal.
The subject of test [11] is Human papillomavirus type 1a protein E7 (residues 44-93). Description: small molecules binding HPV E7 44-93 – biochemical, small-molecule microarray, residues 44-93, 635 nm fluorescence, primary screen (AID 1108).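 Also: E7 fragment applied at 1 µg/mL in TBST for 1 h at 4 C; score combines spot fluorescence with its signal to noise ratio.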 Particulars: fluorescence 635 nm, higher = more signal.
Test [12] is described as follows: hepatitis C replication reporter changes, two-sided – Huh7 cells, luciferase reporter, HCV replication inhibitor project, primary screen (AID 1109).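 Also: huh7 hepatoma cells harbouring a luciferase neomycin HCV replicon reporter; luciferase luminescence as measure of HCV replicon replication; test concentration not given here.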 Particulars: Huh7 HCV replicon luciferase reporter, 48 h; higher = more signal.
In test [13] the target is Left-right determination factor 2 (Homo sapiens) (UniProt O00292). Kind of test: small molecules binding LEFTY2 protein – biochemical, small-molecule microarray, 635 nm fluorescence scan, primary screen (AID 1110). Particulars: higher = more signal.
Chain of Left-right determination factor 2 (Homo sapiens) (O00292 whole entry, looked up): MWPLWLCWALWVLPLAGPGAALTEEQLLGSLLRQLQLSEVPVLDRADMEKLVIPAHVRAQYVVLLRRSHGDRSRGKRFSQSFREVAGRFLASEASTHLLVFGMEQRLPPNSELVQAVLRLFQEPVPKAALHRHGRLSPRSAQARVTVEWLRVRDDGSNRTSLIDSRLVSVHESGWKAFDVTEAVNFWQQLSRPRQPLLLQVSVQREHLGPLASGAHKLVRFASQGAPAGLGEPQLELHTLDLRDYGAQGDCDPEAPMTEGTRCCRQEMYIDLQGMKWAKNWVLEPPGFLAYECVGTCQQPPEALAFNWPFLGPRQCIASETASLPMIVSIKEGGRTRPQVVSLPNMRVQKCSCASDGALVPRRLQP
Test [14] has as its target Calmodulin-1 (Homo sapiens) (UniProt P0DP23). Kind of test: small molecules binding calmodulin-1 with EGTA – biochemical, small-molecule microarray, Cy5-labelled CALM1, profiling panel (AID 1111).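 Also: labelled calmodulin applied in Tris saline Tween buffer holding calcium plus EGTA and DTT.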 Particulars: Cy5-CALM1 binding fluorescence, higher = more signal.
The target is the same in test [15]. Kind of test: small molecules binding Ca-loaded calmodulin-1 – biochemical, small-molecule microarray, Cy5-labelled CALM1, plus calcium, artefact control for SMM control-protein annotation, profiling panel (AID 1112).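 Also: score merges spot fluorescence with signal to noise from triplicate slides.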 Particulars: Cy5-CALM1 binding fluorescence, higher = more signal.
A short description of test [16]: probe aWnt5a binding to arrayed compounds – biochemical, biotinylated probe, 635/667 nm fluorescence, primary screen (AID 1113).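 Also: score merges 667 nm fluorescence intensity with signal-to-noise per printed feature.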 Particulars: small-molecule microarray, higher = more signal.
Test [17] can be described thus: probe aShh binding to arrayed compounds – biochemical, biotinylated probe, 635/667 nm fluorescence, primary screen (AID 1114).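 Also: probe is biotin-labelled aShh protein from a stem cell growth factor screen; measures binding of labelled protein to compounds printed on the slide; score merges feature fluorescence at 667 nm with signal-to-noise.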 Particulars: small-molecule microarray, higher = more signal.
Test [18] in a line: probe aNog binding to arrayed compounds – biochemical, biotinylated probe, 635/667 nm fluorescence, primary screen (AID 1115).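 Also: probe is biotinylated aNog protein used at 0.15 µg/mL for 1 h at 4 C; z-score combines 667 nm fluorescence of each spot with its signal to noise.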 Particulars: small-molecule microarray, higher = more signal.
Test [19] addresses Torsin-1A-interacting protein 1 (Homo sapiens) (UniProt Q5JTV8). Kind of test: compound microarray binding of lysate hLAP1 – cell lysate, small-molecule microarray, COS7 lysate, 635/667 nm fluorescence, primary screen (AID 1116). Particulars: 635 nm fluorescence, higher = more signal.
In test [20] the target is Alpha-bungarotoxin (Bungarus multicinctus) (UniProt P60615). Kind of test: compounds binding labelled alpha-BTX control protein – biochemical, small-molecule microarray, Alexa647 label, 635/667 nm fluorescence, artefact control for SMM control protein annotation, profiling panel (AID 1117). Particulars: alpha-BTX-A647 binding fluorescence, higher = more signal.
Chain of Alpha-bungarotoxin (Bungarus multicinctus) (P60615 whole entry, looked up): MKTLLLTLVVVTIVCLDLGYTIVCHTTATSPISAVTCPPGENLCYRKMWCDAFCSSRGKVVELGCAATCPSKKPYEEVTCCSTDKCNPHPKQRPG

Chain of Torsin-1A-interacting protein 1 (Homo sapiens) (Q5JTV8 whole entry, looked up): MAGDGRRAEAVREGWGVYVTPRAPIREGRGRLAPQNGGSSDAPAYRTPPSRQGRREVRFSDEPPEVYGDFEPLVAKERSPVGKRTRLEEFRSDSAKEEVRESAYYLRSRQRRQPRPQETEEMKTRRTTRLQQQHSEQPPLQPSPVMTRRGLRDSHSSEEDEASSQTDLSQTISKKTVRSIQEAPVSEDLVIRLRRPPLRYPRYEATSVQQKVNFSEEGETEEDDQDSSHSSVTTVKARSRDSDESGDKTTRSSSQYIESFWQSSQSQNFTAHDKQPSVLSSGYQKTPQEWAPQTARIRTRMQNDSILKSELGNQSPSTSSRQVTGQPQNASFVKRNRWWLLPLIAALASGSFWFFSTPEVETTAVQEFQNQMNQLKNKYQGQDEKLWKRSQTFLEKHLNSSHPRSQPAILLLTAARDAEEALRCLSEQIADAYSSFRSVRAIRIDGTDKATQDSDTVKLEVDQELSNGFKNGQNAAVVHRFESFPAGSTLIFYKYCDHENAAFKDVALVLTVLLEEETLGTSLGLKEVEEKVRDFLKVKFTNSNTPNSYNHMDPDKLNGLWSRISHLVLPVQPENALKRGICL
Chain of Follistatin-related protein 3 (Homo sapiens) (O95633 whole entry, looked up): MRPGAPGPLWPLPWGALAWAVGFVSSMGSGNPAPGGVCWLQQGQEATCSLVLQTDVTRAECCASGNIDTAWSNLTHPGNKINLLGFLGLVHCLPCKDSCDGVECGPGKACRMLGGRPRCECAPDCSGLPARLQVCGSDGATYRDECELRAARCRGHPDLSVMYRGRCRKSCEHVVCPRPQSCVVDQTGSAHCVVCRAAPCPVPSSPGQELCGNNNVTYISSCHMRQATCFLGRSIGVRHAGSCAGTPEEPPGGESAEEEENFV
Chain of Fibroblast growth factor 10 (Homo sapiens) (O15520 whole entry, looked up): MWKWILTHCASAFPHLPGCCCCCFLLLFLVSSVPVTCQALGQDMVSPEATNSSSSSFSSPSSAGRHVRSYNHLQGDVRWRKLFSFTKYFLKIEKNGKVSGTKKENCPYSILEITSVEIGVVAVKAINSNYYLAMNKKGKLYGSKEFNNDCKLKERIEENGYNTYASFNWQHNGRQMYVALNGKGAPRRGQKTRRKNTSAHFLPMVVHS
Chain of Dickkopf-related protein 1 (Homo sapiens) (O94907 whole entry, looked up): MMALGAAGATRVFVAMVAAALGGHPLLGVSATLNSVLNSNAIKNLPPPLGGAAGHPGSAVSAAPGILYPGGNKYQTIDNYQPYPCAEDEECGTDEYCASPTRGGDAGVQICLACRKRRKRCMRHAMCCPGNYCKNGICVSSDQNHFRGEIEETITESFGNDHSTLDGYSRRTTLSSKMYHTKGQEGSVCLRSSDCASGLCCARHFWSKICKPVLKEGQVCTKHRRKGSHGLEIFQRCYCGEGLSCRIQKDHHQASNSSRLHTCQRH
Chain of Epidermal growth factor receptor (Homo sapiens) (P00533 whole entry, looked up): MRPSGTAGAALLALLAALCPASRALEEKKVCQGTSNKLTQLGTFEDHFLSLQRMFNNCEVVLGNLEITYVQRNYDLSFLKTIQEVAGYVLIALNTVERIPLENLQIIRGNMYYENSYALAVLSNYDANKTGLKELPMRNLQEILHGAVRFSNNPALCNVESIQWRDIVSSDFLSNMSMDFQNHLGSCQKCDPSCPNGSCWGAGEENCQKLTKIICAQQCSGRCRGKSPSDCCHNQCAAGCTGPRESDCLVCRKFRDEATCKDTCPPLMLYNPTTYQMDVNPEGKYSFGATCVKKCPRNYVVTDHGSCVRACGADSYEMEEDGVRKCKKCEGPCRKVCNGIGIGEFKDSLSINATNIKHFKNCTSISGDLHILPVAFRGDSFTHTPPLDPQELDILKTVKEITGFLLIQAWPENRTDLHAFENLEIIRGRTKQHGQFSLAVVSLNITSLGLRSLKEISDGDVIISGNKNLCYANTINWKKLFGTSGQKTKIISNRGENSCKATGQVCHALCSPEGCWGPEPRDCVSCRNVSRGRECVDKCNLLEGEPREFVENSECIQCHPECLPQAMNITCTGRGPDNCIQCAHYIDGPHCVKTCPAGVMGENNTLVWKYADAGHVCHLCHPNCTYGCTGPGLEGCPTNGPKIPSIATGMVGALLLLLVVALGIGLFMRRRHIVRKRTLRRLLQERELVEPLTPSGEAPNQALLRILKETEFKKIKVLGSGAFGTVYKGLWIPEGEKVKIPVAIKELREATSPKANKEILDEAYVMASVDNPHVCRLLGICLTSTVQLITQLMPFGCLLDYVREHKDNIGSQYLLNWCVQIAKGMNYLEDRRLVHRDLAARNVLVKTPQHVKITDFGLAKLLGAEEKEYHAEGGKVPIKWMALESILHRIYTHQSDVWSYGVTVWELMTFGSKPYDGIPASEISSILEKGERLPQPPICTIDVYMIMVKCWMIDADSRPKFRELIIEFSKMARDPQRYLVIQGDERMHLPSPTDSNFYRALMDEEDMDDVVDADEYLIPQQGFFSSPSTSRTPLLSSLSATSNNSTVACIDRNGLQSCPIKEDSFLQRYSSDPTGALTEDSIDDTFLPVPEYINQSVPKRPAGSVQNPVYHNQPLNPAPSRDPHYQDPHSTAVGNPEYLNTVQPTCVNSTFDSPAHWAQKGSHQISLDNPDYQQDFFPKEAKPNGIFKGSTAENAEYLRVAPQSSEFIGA

Take `C[N+](C)(C)CCCCNC(=O)[C@H]1C[C@H]2C(=O)N3CCC[C@H]3C(=O)N2[C@H]1c1cccc(OCCO)c1`: the composite z-score in [1] was 0.501; in test [2], 0.0086; in test [3], 0.314; in test [5] it was 0.489; in test [6] it was -0.415; in test [7] it was -0.142. Moreover, the composite z-score in [8] is 1.14; in test [9], 1.32; in test [10], 1.08; in [11], -1.09; in [13] it was 0.766; in [14], -0.858. Besides, the composite z-score in [15] is 1.03; in test [16] it was -0.0721; in [17] it was 0.0141; in test [18], 0.0043; in [19] it was 0.854; in test [20] it was -0.912. The z-score is 0.717 (inactive) in [4] and -0.884 in test [12].
Regarding `COC(=O)[C@@]1(Cc2ccc(F)cc2)[C@H]2c3cc(C(=O)N(C)C)n(Cc4ccccc4)c3C[C@H]2CN1C(=O)c1ccccc1`, the composite z-score in test [1] was 1.18; in test [2], 1.06; in [3], 0.971; in test [5], 0.483; in test [6] it was -0.159; in [7], -0.22. For the same compound, the composite z-score was 0.827 in [8]; -0.251 in test [9]; 0.766 in test [10]; 1.35 in [11]; -0.496 in test [13]; 1.11 in test [14]. Besides, the composite z-score was 0.363 in test [15]; -0.0977 in [16]; 1.17 in test [17]; 1.59 in test [18]; -0.3 in test [19]; 2.56 in test [20]. Besides, the z-score in test [4] was -0.376 (inactive); in [12], 0.185.
In the case of `CCOC(=O)C[C@H]1[C@H](OC(=O)c2ccccc2-c2ccccc2)[C@@H](NC(=O)CC(C)C)c2cc(OCCCO)ccc2N1C(=O)Cc1ccc(OC)cc1`, the composite z-score in test [1] is 0.0681; in test [2], -0.235; in test [3], 0.0198; in test [5] it was 0.215; in test [6], -0.199; in test [7] it was -0.0484. Besides, the composite z-score was -0.305 in test [8]; -0.239 in [9]; 0.328 in [10]; -0.0946 in test [11]; -0.262 in test [13]; -0.0904 in test [14]. The composite z-score in [15] was -0.265; in test [16] it was -0.0953; in test [17], 0.199; in [18] it was -0.326; in test [19], 0.784; in [20], -0.213. Besides, the z-score in [4] was -0.284 (inactive); in test [12], -1.25.
In the case of `CC(C)C(CO)N1C(=O)[C@@H]2C3C(=O)OCCC/C=C\[C@H]3OC23C=CCN(CCN2CCOCC2)C(=O)[C@@H]13` (stereo not given in full), the composite z-score in [1] was -0.768; in test [2] it was -0.355; in test [3], -0.45; in test [5] it was 0.0971; in test [6], 0.0585; in test [7] it was -0.203. In addition, the composite z-score in [8] was 0.0915; in test [9], 0.284; in [10], 0.88; in test [11], -0.729; in test [13], 0.0228; in [14] it was -0.799. Further, the composite z-score in test [15] was -0.386; in [16], -0.0529; in test [17], -0.209; in test [18] it was -0.238; in test [19] it was 1.38; in test [20], -1.6. For the same compound, the results for the z-score in [4] and in test [12] were 0.963 (inactive) and 0.0618, respectively.
Turning to `CCCc1cc2c(n1Cc1cc(F)cc(F)c1)C(C)C1CN(C(=O)c3ccccc3)C(C)(C(=O)OC)C21` (stereo not given), the composite z-score in test [1] is 1.01; in test [2], 1.28; in [3] it was 1.33; in [5], 1.21; in [6], 1.07; in test [7], 0.0159. The composite z-score in test [8] is 0.899; in test [9], 0.215; in test [10], 1.27; in test [11] it was 1.35; in [13], 0.225; in test [14], 2.31. Besides, the composite z-score in test [15] was 0.813; in [16], 0.36; in test [17] it was -0.148; in test [18], 0.363; in [19] it was 2.6; in [20], 2.34. Moreover, the z-score is -3.1 (inactive) in test [4] and -2.24 in test [12].

Values taken from PubChem BioAssay.
